Screening results (PubChem BioAssay)
Sampled rows, rich in hits. Any-hit rate of the full collection: about 14%.
Pf growth 48h: Primary qHTS for delayed death inhibitors of the malarial parasite plastid, 48 hour incubation; P. falciparum luciferase growth in erythrocytes, 48 h; Potency, µM (titrated, usually from 28.7 µM), hits mostly inhibitors; 310,000 tested, 5.9% active
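First compound was added to culture medium, then infected red cells at 0.1% parasitemia and 2% hematocrit (final). After incubation at 37 C under 5% CO2, luciferase detection reagent was dispensed and light output recorded.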
Pf growth 96h: Primary qHTS for delayed death inhibitors of the malarial parasite plastid, 96 hour incubation; P. falciparum luciferase reporter growth, 96 h; Potency, µM (doses to about 28.7 µM), actives largely listed as inhibitors; 320,000 tested, 6.9% active; AID 504834, 2011
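P. falciparum expressing integrated firefly luciferase, in erythrocytes at 2% hematocrit, 0.05% parasitemia, incubated with compounds 96 h at 37 C, 5% CO2. Growth inhibition read as loss of luminescence; two-generation exposure targets delayed-death apicoplast inhibitors.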
HCMV antiviral: qHTS Assay for inhibitors of the human cytomegalovirus (HCMV); HFF cells, HCMV-luciferase reporter, 72 h; stronger effect = lower value; activity change, negative = inhibition, % at 57.5 µM; 410,000 tested, 4.5% active; in the data active = activity change below about -60%; inconclusive = no clear call, values can overlap the other calls; inactive = above about -39%
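Human foreskin fibroblasts infected with luciferase-reporter HCMV at MOI 1 PFU/cell, compounds at two doses. Luciferase measured 72 h post infection; normalized to buffer-only basal and Salinomycin (10uM) controls.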
FBPA Giardia inh: qHTS Assay for Inhibitors of Fructose-1,6-bisphosphate Aldolase from Giardia Lamblia; A8B2U2; AID 2451, 2010; 290,000 tested, 0.71% active; Potency, µM (doses to about 59.6 µM), usual class: inhibitors; purified Giardia FBPA; note: nearly all actives have a fitted effect of over 55% in size
Target sequence (A8B2U2 whole entry, looked up): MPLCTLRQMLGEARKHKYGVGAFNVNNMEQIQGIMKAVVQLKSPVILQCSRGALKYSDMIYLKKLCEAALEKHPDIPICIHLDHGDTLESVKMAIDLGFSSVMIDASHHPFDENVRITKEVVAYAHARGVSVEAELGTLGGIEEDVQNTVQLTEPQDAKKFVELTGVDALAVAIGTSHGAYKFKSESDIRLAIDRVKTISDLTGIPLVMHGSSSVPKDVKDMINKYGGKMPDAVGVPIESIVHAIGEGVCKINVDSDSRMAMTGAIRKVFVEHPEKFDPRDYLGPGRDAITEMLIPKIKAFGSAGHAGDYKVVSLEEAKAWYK
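Giardia FBPA (40 nM reagent) was preincubated 10 min at RT with compound (up to 57.5 uM final), then substrate plus GAPDH/TPI/NAD/arsenate coupling system with diaphorase/resazurin was added; resorufin fluorescence (525/598 nm) was read after 20 min.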
Sm TGR block: qHTS Assay for the Inhibitors of Schistosoma Mansoni Peroxiredoxins. purified TGR, DTNB reduction, TNB absorbance 405 nm. Potency, µM (top dose mostly 114 µM), most hits filed as inhibitors. Schistosoma mansoni thioredoxin glutathione reductase (TGR), Q962Y6. AID 485364, 2010. 360,000 tested, 3% active; note: nearly all actives have a fitted effect of over 60% in size
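First, TGR (20 nM dispensed) and NADPH were mixed with compound. Second, a 15 min room-temperature incubation followed. Third, further NADPH and then DTNB were added to start the reaction. Finally, TNB absorbance was monitored kinetically.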
Each line names hits and unclear results; the compound was inactive in the other large screens. Unless noted, calls come from the whole dose curve; as a rule, active = well fitted curve in the direction sought with a large enough effect; inconclusive = small, poorly fitted or top-dose-only effect, or another doubt; inactive = no such curve, though single readings can be large; an effect the other way counts as inactive or inconclusive.

Cc1nn(C)c(C)c1N=Cc1c(O)ccc2ccccc12	Pf growth 96h 8.3µM (no result: Pf growth 48h)
C=Cc1ccc(CSc2nc(-c3ccccc3C)nc3c2Cc2c(CO)cnc(C)c2O3)cc1	none (no result: Pf growth 48h, Pf growth 96h, FBPA Giardia inh)
CCOc1ccc(C)cc1S(=O)(=O)n1nc(C)cc1C	none
CCCC(=O)NC(c1ccc(N(C)C)cc1)c1c(O)ccc2ccccc12 (stereo not drawn)	Pf growth 48h inconclusive, Pf growth 96h 12µM
OC(CNC1CCCCC1)COCCOc1ccc(Br)cc1 (stereo not drawn)	Pf growth 48h 10µM, Pf growth 96h 12µM
O=C(CCCN1C(=O)c2cccc3cccc(c23)C1=O)N1CCN(c2ncccn2)CC1	Pf growth 48h inconclusive, Pf growth 96h inconclusive, HCMV antiviral -66 (no result: Sm TGR block)
CCOC(=O)c1c(C)[nH]c(C(=O)OCC(=O)NCCc2ccc(OCC)c(OCC)c2)c1C	Pf growth 48h 13µM, Pf growth 96h inconclusive (no result: FBPA Giardia inh)
COc1ccc(NC(=O)Cn2nnc(-c3ccccc3NC(=O)c3cccs3)n2)cc1	Pf growth 48h 1.9µM, Pf growth 96h inconclusive
Cc1cnc(C(=O)Nc2nnc(SCc3c(Cl)cccc3Cl)s2)cn1	Pf growth 48h 2.62µM, Pf growth 96h 2.94µM, FBPA Giardia inh inconclusive
CCNc1nc(CN2CCOCC2)nc2sc3c(c12)CCC3	none (no result: Pf growth 96h)
O=C(CSc1nncn2c1cc1sccc12)Nc1ccccc1C(F)(F)F	HCMV antiviral -73 (no result: Pf growth 48h, Pf growth 96h, FBPA Giardia inh)
CC(=O)c1c(C)[nH]c(C(=O)OCCOc2ccccc2)c1C	HCMV antiviral inconclusive
COc1ccc(NS(=O)(=O)c2ccc3oc(=O)c4[nH]c(=O)c(=O)n(C)c4c3c2)cc1	Sm TGR block 50µM
Cc1nn(-c2ccccc2)c(OC(=O)c2cccc(Br)c2)c1S(=O)(=O)c1ccccc1	none (no result: Pf growth 48h, Pf growth 96h, FBPA Giardia inh)
Cc1ccc[n+](CC(=O)Nc2cc(C(F)(F)F)ccc2N2CCOCC2)c1	Pf growth 48h 2.1µM, Pf growth 96h inconclusive
Cc1ccc(S(=O)(=O)Nc2ccc3cc([N+](=O)[O-])ccc3c2[N+](=O)[O-])cc1	none (no result: Pf growth 48h, Pf growth 96h, FBPA Giardia inh, Sm TGR block)
CC1=C(C(=O)OC2CCCC2)C(c2ccc(C)o2)C2=C(CC(c3cccs3)CC2=O)N1 (stereo not drawn)	Pf growth 48h 9.3µM, Sm TGR block inconclusive
COc1ccc(NC(=O)Cn2nnc(-c3ccccc3NS(=O)(=O)c3ccc(OC)cc3)n2)cc1	Pf growth 48h inconclusive
COc1ccc(N(CC(=O)NCCc2ccccc2)S(=O)(=O)c2c(C)nn(C)c2C)cc1	none (no result: Pf growth 48h, Pf growth 96h, FBPA Giardia inh)
COc1cccc(NC(=O)C(Nc2ccccc2)c2ccccc2F)c1 (stereo not drawn)	HCMV antiviral -67 (no result: Pf growth 48h, Pf growth 96h, FBPA Giardia inh, Sm TGR block)
c1ccc(-c2ccc(-c3nc(-c4ccncc4)no3)cc2)cc1	HCMV antiviral -71.8 (no result: Pf growth 48h)
CC1Cc2nc(SCC(=O)NCC3CCCO3)n(Cc3ccccc3)c(=O)c2S1 (stereo not drawn)	Pf growth 48h 15µM (no result: HCMV antiviral)
CCOC(=O)C1=NOC2(C1)C(=O)Nc1ccc(OC)cc12 (stereo not drawn)	none (no result: Pf growth 48h, Pf growth 96h, FBPA Giardia inh, Sm TGR block)
COc1cccc(-n2c(SCC(=O)O)nnc2-c2cccnc2)c1	Pf growth 96h inconclusive
CCCCc1ccc(NC(=S)NCc2cccs2)cc1	HCMV antiviral -80
COc1cccc(CN2CCNC(=O)C2CC(=O)NCCCN2CCCC2=O)c1 (stereo not drawn)	Sm TGR block 18µM (no result: FBPA Giardia inh)
COc1cccc(CC2(CO)CCCN(Cc3cn(C)c4ccccc34)C2)c1 (stereo not drawn)	Pf growth 48h inconclusive, HCMV antiviral inconclusive
O=C(COc1cccnc1[N+](=O)[O-])Nc1ccc(Cl)c(S(=O)(=O)N2CCOCC2)c1	Pf growth 48h inconclusive, Pf growth 96h inconclusive
CO[C@@H]1COC(=O)[C@H](COCc2ccccc2)NC(=O)C/C=C\[C@@H](C)[C@H](OC)COC(=O)[C@@H](C)NC(=O)C/C=C\[C@H]1C	none (no result: Pf growth 48h, Pf growth 96h, HCMV antiviral, Sm TGR block)
CC1CCC2C(=O)N(c3cccc(OS(=O)(=O)c4ccccc4)c3)C(=O)C2C1 (stereo not drawn)	Pf growth 48h inconclusive
COc1cccc(CNS(=O)(=O)c2ccc3c(c2)CCN3C(=O)C2CCC2)c1	none (no result: Pf growth 48h, Pf growth 96h, FBPA Giardia inh)
COc1ccc(C(=O)O)cc1S(=O)(=O)Nc1ccccc1Cc1ccccc1	none
CCN(CC)C(=O)C1CCCN(c2ccccc2[N+](=O)[O-])C1 (stereo not drawn)	Pf growth 48h inconclusive
